Measurements published in PubChem BioAssay (Tox21).
Inconclusive results are not listed. The source made the active and inactive calls. Unless noted, the call rests on the fitted dose curve; in most records, active means well fitted curve in the direction sought with a large enough effect in the repeat runs; inconclusive means weak or mixed curves; inactive means flat fitted curve, though single readings scatter.

Columns and labels:
[1] = qHTS assay to test for compound auto fluorescence at 535 nm (green) in HEK293 cells (AID 720680); conditions: green autofluorescence 485/535 nm; series mostly up to 91.3 µM
[2] = qHTS assay to test for compound auto fluorescence at 460 nm (blue) in HEK293 cell free culture (AID 720681); conditions: cell-free medium, autofluorescence 405/460 nm (blue); series mostly up to 91.3 µM
Outline: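 Test compounds were pinned into cell-free culture medium (DMEM with 10% FBS) and fluorescence was read directly at Ex/Em 405/460 nm. Signals were expressed as fluorescence equivalents of triamterene, with DMSO vehicle as control.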

[3] = qHTS assay to test for compound auto fluorescence at 535 nm (green) in HEK293 cell free culture (AID 720682); conditions: cell-free medium, green autofluorescence 485/535 nm, active compounds read high; series mostly up to 91.3 µM
Outline: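 Using fluorescein as calibrant, autofluorescence was quantified at 485/535 nm in cell-free DMEM containing 10% FBS after pintool addition of compound or vehicle.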

[4] = qHTS assay to test for compound auto fluorescence at 590 nm (red) in HEK293 cell free culture (AID 720683); conditions: cell-free medium autofluorescence, Ex540/Em590 red; series mostly up to 91.3 µM
Outline: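 Tox21 10K library compounds were pinned into cell-free DMEM with 10% FBS and fluorescence was read at excitation 540 nm. Activity is expressed as Rose Bengal sodium equivalency.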

[5] = qHTS assay to test for compound auto fluorescence at 590 nm (red) in HepG2 cell free culture (AID 720684); conditions: cell-free medium autofluorescence, red 540/590 nm; series mostly up to 91.3 µM
Outline: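 Measured in medium alone (MEM containing 10% FBS) following pintool addition of compound; emission at 590 nm with 540 nm excitation, referenced to Rose Bengal sodium.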

[6] = qHTS assay to test for compound auto fluorescence at 460 nm (blue) in HepG2 cell free culture (AID 720685); conditions: Cell-free culture medium, blue autofluorescence 405/460 nm; series mostly up to 91.3 µM
Outline: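 Compound (23 nL) or DMSO pinned into cell-free MEM with 10% FBS; blue fluorescence read at 405/460 nm excitation/emission, expressed as auto-fluorescence equivalency to triamterene.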

[7] = qHTS assay to test for compound auto fluorescence at 535 nm (green) in HepG2 cell free culture (AID 720686); conditions: Cell-free medium, green autofluorescence 485/535 nm; series mostly up to 91.3 µM
[8] = qHTS assay to test for compound auto fluorescence at 460 nm (blue) in HepG2 cells (AID 720687); conditions: autofluorescence 405/460 nm, 1 h; series mostly up to 91.3 µM
Outline: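 Cells (2,000/well in MEM with 10% FBS) attached overnight at 37 C, then were exposed to compound or DMSO for 1 hr at 37 C, 5% CO2. Fluorescence read at Ex/Em 405/460 nm, expressed as triamterene-equivalent signal.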

[9] = molecular target: Glucocorticoid receptor (Homo sapiens) (UniProt P04150); assay: qHTS assay to identify small molecule agonists of the glucocorticoid receptor (GR) signaling pathway (AID 720691; active means well fitted activation curve with a large enough effect in the signal ratio in the repeat runs, not every such curve was filed as active; the % refers to the signal ratio; further: potency means the concentration at half of the fitted maximal effect); conditions: GR-bla HeLa, beta-lactamase reporter ratio, 18 h; series mostly up to 62.4 µM
Outline: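 Fluorescence intensity from LiveBLAzer B/G FRET substrate (2 h, room temperature) reports beta-lactamase expression driven by the glucocorticoid response element in GR-bla HeLa cells after 18 h compound exposure at 37 C.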

[10] = molecular target: Glucocorticoid receptor (Homo sapiens) (UniProt P04150); assay: qHTS assay to identify small molecule antagonists of the glucocorticoid receptor (GR) signaling pathway (AID 720692; active means well fitted inhibition curve with a large enough effect in the signal ratio in the repeat runs, not every such curve was filed as active; the % refers to the signal ratio); conditions: GR-bla HeLa, beta-lactamase FRET ratio, dexamethasone-stimulated, 18 h; series mostly up to 58.5 µM
Outline: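 HeLa GR-bla cells; cmpd + dex 5 nM final, 18 h 37 C; LiveBLAzer B/G FRET substrate 2 h RT; fluorescence intensity read. Antagonist mode, qHTS.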
On the % scale 0 is the no-effect control and ±100 the full control effect.

Chain of Glucocorticoid receptor (Homo sapiens) (P04150 whole entry, looked up): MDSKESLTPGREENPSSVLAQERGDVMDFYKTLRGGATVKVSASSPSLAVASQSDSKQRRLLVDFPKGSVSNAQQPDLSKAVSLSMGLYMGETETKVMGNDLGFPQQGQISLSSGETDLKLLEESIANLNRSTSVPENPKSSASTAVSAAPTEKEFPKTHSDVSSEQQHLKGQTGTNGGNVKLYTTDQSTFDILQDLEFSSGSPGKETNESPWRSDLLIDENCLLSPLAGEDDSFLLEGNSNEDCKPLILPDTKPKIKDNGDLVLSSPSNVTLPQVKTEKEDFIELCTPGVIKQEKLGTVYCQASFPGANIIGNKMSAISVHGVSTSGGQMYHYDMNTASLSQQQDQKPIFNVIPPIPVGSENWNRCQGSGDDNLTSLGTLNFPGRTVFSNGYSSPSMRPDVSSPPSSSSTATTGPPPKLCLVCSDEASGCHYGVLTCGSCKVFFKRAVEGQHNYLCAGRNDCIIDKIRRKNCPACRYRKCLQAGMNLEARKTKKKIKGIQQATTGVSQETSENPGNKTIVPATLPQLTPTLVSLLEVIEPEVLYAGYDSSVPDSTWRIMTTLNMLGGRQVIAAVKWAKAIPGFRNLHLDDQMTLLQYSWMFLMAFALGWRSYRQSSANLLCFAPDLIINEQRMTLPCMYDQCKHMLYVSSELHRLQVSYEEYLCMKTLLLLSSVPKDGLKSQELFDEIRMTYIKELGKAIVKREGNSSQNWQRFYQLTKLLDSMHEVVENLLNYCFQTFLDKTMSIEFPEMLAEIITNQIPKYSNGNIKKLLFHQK

CC1=CCC(C(C)C)=CC1
inactive: outcome [1] | outcome [2] | outcome [3] | outcome [4] | outcome [5] | outcome [6] | outcome [7] | outcome [8]

CCCCCCCCSCC
inactive: outcome [1] | outcome [2] | outcome [3] | outcome [4] | outcome [5] | outcome [6] | outcome [7] | outcome [8] | Potency [9]

CN(CCOc1ccc(NS(C)(=O)=O)cc1)CCc1ccc(NS(C)(=O)=O)cc1
active: Potency [9] 7.56 µM
inactive: outcome [1] | outcome [2] | outcome [3] | outcome [4] | outcome [5] | outcome [6] | outcome [7] | outcome [8]

C=C(C)C(=O)OCC(C)(C)COC(=O)C(=C)C
inactive: outcome [1] | outcome [2] | outcome [3] | outcome [4] | outcome [5] | outcome [6] | outcome [7] | outcome [8]

CCc1ccc(C=O)cc1
inactive: outcome [1] | outcome [2] | outcome [3] | outcome [4] | outcome [5] | outcome [6] | outcome [7] | outcome [8] | Potency [9] | outcome [10]

C[C@@H]1O[C@@H](O[C@@H]2[C@@H](O)[C@H](OCCc3ccc(O)c(O)c3)O[C@H](CO[C@@H]3O[C@H](CO)[C@@H](O)[C@H](O)[C@H]3O)[C@H]2OC(=O)/C=C/c2ccc(O)c(O)c2)[C@H](O)[C@H](O)[C@H]1O
inactive: outcome [1] | outcome [2] | outcome [3] | outcome [4] | outcome [5] | outcome [6] | outcome [7] | outcome [8] | Potency [9]

CC1(C)S[C@@H]2[C@H](N=CN3CCCCCC3)C(=O)N2[C@H]1C(=O)O
inactive: outcome [1] | outcome [2] | outcome [3] | outcome [4] | outcome [5] | outcome [6] | outcome [7] | outcome [8] | outcome [10]
active: Potency [9] 21.3 µM

CCC(C)NC(N)=O (stereo unspecified)
inactive: outcome [1] | outcome [2] | outcome [3] | outcome [4] | outcome [5] | outcome [6] | outcome [7] | outcome [8]

Cc1ccc(S(=O)(=O)O)c(C)c1
inactive: outcome [1] | outcome [2] | outcome [3] | outcome [4] | outcome [5] | outcome [6] | outcome [7] | outcome [8] | Potency [9] | outcome [10]

CNC(=O)[C@H]1O[C@@H](n2cnc3c(NCc4cc(Cl)ccc4OCc4cc(C)no4)ncnc32)[C@H](O)[C@@H]1N
inactive: outcome [1] | outcome [2] | outcome [3] | outcome [4] | outcome [5] | outcome [6] | outcome [7] | outcome [8] | Potency [9] | outcome [10]

CC(S)C(=O)NCC(=O)O (stereo unspecified)
inactive: outcome [1] | outcome [2] | outcome [3] | outcome [4] | outcome [5] | outcome [6] | outcome [7] | outcome [8]

Nc1ncnc(Nc2ccccc2)n1
inactive: outcome [1] | outcome [2] | outcome [3] | outcome [4] | outcome [5] | outcome [6] | outcome [7] | outcome [8] | Potency [9]

O=C(c1ccc(O)cc1)c1ccc(O)c(O)c1O
inactive: outcome [1] | outcome [2] | outcome [3] | outcome [4] | outcome [5] | outcome [6] | outcome [7] | outcome [8] | Potency [9]

COc1ccc2c(c1)C(=O)N(CCc1ccc(S(=O)(=O)NC(=O)NC3CCCCC3)cc1)C(=O)C2(C)C
inactive: fluorescence, % of fluorescein [1] 0.0317% [at 18.6 µM] | fluorescence, % of fluorescent control [2] 0.0227% [at 18.6 µM] | activity change [3] 0.0882% [at 18.6 µM] | fluorescence, % of fluorescent control [4] -0.0169% [at 18.6 µM] | fluorescence, % of Rose Bengal [5] -0.0384% [at 18.6 µM] | fluorescence, % of fluorescent control [6] -0.0823% [at 18.6 µM] | fluorescence, % of fluorescein control [7] -0.167% [at 18.6 µM] | fluorescence, % of fluorescent control [8] -0.0057% [at 18.6 µM] | Potency [9] | outcome [10]

COc1cc(C(=S)N2CCOCC2)cc(OC)c1OC
inactive: outcome [1] | outcome [2] | outcome [3] | outcome [4] | outcome [5] | outcome [6] | outcome [7] | outcome [8] | Potency [9] | outcome [10]

BrCc1cccc(Oc2ccccc2)c1
inactive: outcome [1] | outcome [2] | outcome [3] | outcome [4] | outcome [5] | outcome [6] | outcome [7] | outcome [8] | Potency [9]

COc1ccc(C2CNC(=O)C2)cc1OC1CCCC1 (stereo unspecified)
inactive: fluorescence, % of fluorescein [1] 0.0387% [at 18.6 µM] | fluorescence, % of fluorescent control [2] -0.0755% [at 18.6 µM] | activity change [3] 0.0153% [at 18.6 µM] | fluorescence, % of fluorescent control [4] -0.222% [at 18.6 µM] | fluorescence, % of Rose Bengal [5] 0.472% [at 18.6 µM] | fluorescence, % of fluorescent control [6] -0.0095% [at 18.6 µM] | fluorescence, % of fluorescein control [7] -0.0056% [at 18.6 µM] | fluorescence, % of fluorescent control [8] -0.0914% [at 18.6 µM] | Potency [9] | outcome [10]

CC(CN)CC(C)(C)CCN (stereo unspecified)
inactive: outcome [1] | outcome [2] | outcome [3] | outcome [4] | outcome [5] | outcome [6] | outcome [7] | outcome [8] | Potency [9] | outcome [10]
